Source: PubChem BioAssay (NCATS)
Inconclusive results are not listed. Calls of active or inactive are those of the source. Calls follow the shape of the dose curve; as a rule, active = well fitted inhibition curve with a large enough effect; inconclusive = small, poorly fitted or top-dose-only effect; inactive = flat fitted curve, though single readings scatter.

How the values were obtained:
Test in all cases: qHTS profiling for inhibitors of Plasmodium falciparum proliferation (AID 504749); also: nearly all actives have a fitted effect of over 60% in size
Conditions in all cases: P. falciparum in erythrocytes, SYBR Green DNA, 72 h; series mostly up to 28.7 µM
CP256 = tested on: CP256
Procedure, shortened: (§1)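 Three-day growth assay of blood-stage parasites in erythrocytes (0.3% parasitemia, 2.5% hematocrit) at 37 C, 5% CO2, quantified by SYBR Green DNA staining after overnight detergent lysis.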

CP260 = tested on: CP260
Procedure, shortened: as §1

CP262 = tested on: CP262
Procedure, shortened: as §1

CP265 = tested on: CP265
Procedure, shortened: as §1

CP266 = tested on: CP266
Procedure, shortened: as §1

CP268 = tested on: CP268
Procedure, shortened: as §1

CP269 = tested on: CP269
Procedure, shortened: as §1

CP286 = tested on: CP286
Procedure, shortened: as §1

CP291 = tested on: CP291
Procedure, shortened: as §1

CP297 = tested on: CP297
Procedure, shortened: as §1

CP305 = tested on: CP305
Procedure, shortened: as §1

CP315 = tested on: CP315
Procedure, shortened: as §1

CP325 = tested on: CP325
Procedure, shortened: as §1

CP329 = tested on: CP329
Procedure, shortened: as §1

CP335 = tested on: CP335
Procedure, shortened: as §1

DFO2036 = tested on: DFO2036
Procedure, shortened: as §1

DIV14 = tested on: DIV14
Procedure, shortened: as §1

DIV17 = tested on: DIV17
Procedure, shortened: as §1

DIV30 = tested on: DIV30
Procedure, shortened: as §1

Dd2 = tested on: Dd2
Procedure, shortened: as §1

Measured: Potency
Potency is read from the fitted curve at half-maximal effect.

CC(=O)N(O)CCCCCNC(=O)CCC(=O)N(O)CCCCCNC(=O)CCC(=O)N(O)CCCCCN
inactive: all assays above

C[N+]1(CCCCC[N+]2(C)CCCC2)CCCC1
inactive: all assays above

CCn1cc(C(=O)O)c(=O)c2cnc(N3CCCC3)nc21
inactive: all assays above

COc1cc(NS(C)(=O)=O)ccc1Nc1c2ccccc2nc2ccccc12
active: CP256 1 µM | CP260 1 µM | CP262 3.79 µM | CP265 1 µM | CP266 5.36 µM | CP268 3.38 µM | CP269 4.78 µM | CP286 2 µM | CP291 1.69 µM | CP297 4.78 µM | CP305 3.38 µM | CP315 6.75 µM | CP325 4.26 µM | CP329 4.78 µM | CP335 4.26 µM | DFO2036 2.82 µM | DIV14 1.9 µM | DIV17 1.51 µM | DIV30 4.26 µM

CCCCCC=CCC=CCCCCCCCC(=O)OCC
inactive: all assays above

CC[N+](CC)(CCNC(=O)C(=O)NCC[N+](CC)(CC)Cc1ccccc1Cl)Cc1ccccc1Cl
active: CP256 0.398 µM | CP260 1.58 µM | CP262 0.849 µM | CP265 0.562 µM | CP266 2.69 µM | CP268 7.57 µM | CP269 4.78 µM | CP286 0.891 µM | CP291 6.75 µM | CP297 2.69 µM | CP305 3.01 µM | CP315 3.79 µM | CP325 3.38 µM | CP329 2.39 µM | CP335 2.69 µM | DFO2036 1.78 µM | DIV14 4.26 µM | DIV17 4.78 µM | DIV30 6.01 µM | Dd2 2.51 µM

CCCCOc1ccc(C(=O)CCN2CCCCC2)cc1
inactive: all assays above

Nc1ccc(/C=C/c2ccc(N)cc2S(=O)(=O)O)c(S(=O)(=O)O)c1
inactive: all assays above

N[C@H](Cc1c[nH]c2ccccc12)C(=O)O
not listed: CP335 | Dd2
inactive: all other assays above

C[C@H]1C[C@H]2[C@@H]3CCC4=CC(=O)C=C[C@]4(C)[C@@]3(Cl)[C@@H](O)C[C@]2(C)[C@@]1(O)C(=O)CO
not listed: DIV30
inactive: all other assays above

NCCC(O)(P(=O)(O)O)P(=O)(O)O
inactive: all assays above

Nc1ccc(C(=O)Nc2ccccc2N)cc1
not listed: DIV30
inactive: all other assays above

C[C@@H]1C(=O)NC2=Nc3cccc(Cl)c3CN21
not listed: DIV14
inactive: all other assays above

COc1cc(OC)cc(OC)c1
inactive: all assays above

CCCCCCCCCCCCCCCCCC(=O)OCC(O)CO (stereo not drawn)
not listed: CP335 | DIV30
inactive: all other assays above

C#C[C@]1(OC(C)=O)CC[C@H]2[C@@H]3CCC4=C[C@@H](OC(C)=O)CC[C@@H]4[C@H]3CC[C@@]21C
inactive: all assays above

Cc1cc(=O)n(-c2ccccc2)n1C
inactive: all assays above

O=C(O)CCCCC(=O)O
not listed: CP335
inactive: all other assays above

CC(=O)Nc1c(I)cc(I)c(C(=O)O)c1I
inactive: all assays above

CC(C)(C(=O)c1cccnc1)c1cccnc1
inactive: all assays above

CN=C(NC#N)NCCSCc1csc(N=C(N)N)n1
inactive: all assays above

NCCc1ccn[nH]1
inactive: all assays above

CN1C(CCl)Nc2cc(Cl)c(S(N)(=O)=O)cc2S1(=O)=O (stereo not drawn)
inactive: all assays above

CN1C2CCC1CC(OC(=O)c1c[nH]c3ccccc13)C2 (stereo not drawn)
not listed: DIV14
inactive: all other assays above

N[C@@H](Cc1cnc[nH]1)C(=O)O
inactive: all assays above

Cc1cc(O)c(C(C)C)cc1Cl
not listed: DIV17
inactive: all other assays above

O=C(CCN1CCC(c2ccccc2)C1)c1ccc2c(c1)OCCO2 (stereo not drawn)
not listed: DIV14 | DIV17
inactive: all other assays above

NCCCC[C@H](N[C@@H](CCc1ccccc1)C(=O)O)C(=O)N1CCC[C@H]1C(=O)O
inactive: all assays above

COc1ccc(C2C(=O)c3ccccc3C2=O)cc1
not listed: DIV14
inactive: all other assays above

C[C@H]1[C@H](NC(=O)/C(=N/OC(C)(C)C(=O)O)c2csc(N)n2)C(=O)N1S(=O)(=O)O (stereo in doubt)
inactive: all assays above

CCCCOc1ccc(OCCCN2CCOCC2)cc1
not listed: CP335
inactive: all other assays above

Nc1cc(Cl)c(NC2=NCCN2)c(Cl)c1
not listed: DIV14
inactive: all other assays above

COC1=CC(=O)C[C@@H](C)[C@]12Oc1c(Cl)c(OC)cc(OC)c1C2=O
not listed: DIV14
inactive: all other assays above

CC(O)C(=O)O (stereo not drawn)
not listed: CP335
inactive: all other assays above

OCc1ccccc1O
inactive: all assays above

CCCCC1=NC2(CCCC2)C(=O)N1Cc1ccc(-c2ccccc2-c2nn[nH]n2)cc1
not listed: DIV14
inactive: all other assays above

CC(C)COC(=O)OCN1C(=O)CN(CCN2CC(=O)N(COC(=O)OCC(C)C)C(=O)C2)CC1=O
inactive: all assays above

CCCCCCCCCCCCCCCC[N+](C)(C)CC
active: CP256 5.01 µM | CP260 2.82 µM | CP262 4.78 µM | CP265 5.01 µM | CP266 13.5 µM | CP268 6.75 µM | CP269 4.26 µM | CP286 1.41 µM | CP291 4.78 µM | CP297 6.75 µM | CP305 6.01 µM | CP315 4.78 µM | CP325 6.01 µM | CP329 4.78 µM | CP335 4.78 µM | DFO2036 2.82 µM | DIV14 7.57 µM | DIV17 7.57 µM | DIV30 5.36 µM | Dd2 6.31 µM

COCc1c(C(C)C)nc(C(C)C)c(/C=C/[C@@H](O)C[C@@H](O)CC(=O)O)c1-c1ccc(F)cc1
inactive: all assays above

O=C1OC(c2ccc(O)cc2)(c2ccc(O)cc2)c2ccccc21
not listed: DIV30
inactive: all other assays above

CC1=C(C(=O)OC(C)C)C(c2cccc([N+](=O)[O-])c2)C(C(=O)OC2CN(C(c3ccccc3)c3ccccc3)C2)=C(N)N1 (stereo not drawn)
active: CP256 4.47 µM | CP260 6.31 µM | CP262 12 µM | CP265 7.94 µM | CP266 9.53 µM | CP268 9.53 µM | CP269 8.49 µM | CP286 5.01 µM | CP291 8.49 µM | CP297 13.5 µM | CP305 7.57 µM | CP315 13.5 µM | CP325 6.01 µM | CP329 6.01 µM | CP335 4.78 µM | DFO2036 7.08 µM | DIV14 7.57 µM | DIV17 9.53 µM | Dd2 11.2 µM

COC(=O)[C@@H]1CC2=CC(=O)CC[C@]2(C)[C@@]23O[C@@H]2C[C@@]2(C)[C@@H](CC[C@@]24CCC(=O)O4)[C@H]13
inactive: all assays above

O=C1c2ccccc2C(=O)C1c1ccccc1
not listed: CP266
inactive: all other assays above

CCN(CC)C(=O)N1CCN(C)CC1
not listed: CP266
inactive: all other assays above

CCCCC(CC)CN=C(N)NC(N)=NCCCCCCN=C(N)NC(N)=NCC(CC)CCCC (stereo not drawn)
active: CP256 3.55 µM | CP260 1.12 µM | CP262 1.07 µM | CP265 3.55 µM | CP268 1.69 µM | CP269 1.51 µM | CP286 0.631 µM | CP291 1.69 µM | CP297 3.38 µM | CP305 1.69 µM | CP315 1.35 µM | CP325 1.2 µM | CP329 1.51 µM | CP335 1.51 µM | DFO2036 3.16 µM | DIV14 1.35 µM | DIV17 1.2 µM | DIV30 1.2 µM | Dd2 2 µM

CC(C)(Oc1ccc(Cl)cc1)C(=O)O
not listed: CP291 | CP305 | CP335
inactive: all other assays above

Oc1c(Cl)cc(Cl)cc1Sc1cc(Cl)cc(Cl)c1O
not listed: CP297
inactive: all other assays above

CC(=O)Oc1ccc(C(c2ccc(OC(C)=O)cc2)c2ccccn2)cc1
not listed: CP291
inactive: all other assays above

CC(C)COC(=O)c1ccc(N)cc1
not listed: CP269 | CP291 | CP325 | CP329 | DIV14
inactive: all other assays above

N[C@H](CO)C(=O)O
not listed: CP268
inactive: all other assays above

NC(CO)(CO)CO
not listed: CP297
inactive: all other assays above

Oc1ccc(Cl)cc1Sc1cc(Cl)ccc1O
not listed: CP297 | CP335 | DIV14 | DIV17 | DIV30
inactive: all other assays above

c1ccc(OCc2ccc(CCCN3CCOCC3)cc2)cc1
active: DIV14 8.49 µM | DIV17 6.75 µM
not listed: CP265 | DIV30 | Dd2
inactive: all other assays above

CCN1CCC[C@H]1CNC(=O)c1c(OC)ccc(Br)c1OC
active: Dd2 12.6 µM
not listed: CP297 | DIV14 | DIV17
inactive: all other assays above
